Here are results for 85 molecules from ChEMBL document CHEMBL3988442, “University of Dundee, Small-Polar-MMV Screening Library” (2021).

The campaign covered roughly 48,000 compounds. About 13,000 (27%) showed an effect of 50% or more. The list shows a part of the results.

The test system of the assay is Wolbachia pipientis. Briefly: Anti-Wolbachia Cell-Based Screen. In kind it is functional. Further details: scale not given: in the data most compounds retested in dose-response had high values. The following applies: 5 µM.
For the molecule `COc1ccc(C(=O)C2CCCN(Cc3ccncc3)C2)c(OC)c1` (stereo not given), the “Percent Effect” value was -2.027%.

On to `COCCN1CCO[C@@H]2CN(S(=O)(=O)c3cccnc3)C[C@@H]2C1.O=C(O)C(F)(F)F.O=C(O)C(F)(F)F`, for which the “Percent Effect” value is on record as 120.4%.

On to `COc1ncccc1CN1C[C@H]2CCN(C(C)C)C[C@H]2C1.O=C(O)C(F)(F)F.O=C(O)C(F)(F)F`, for which the “Percent Effect” value was found to be 108.8%.

As for `N#Cc1cccc(N2CCCC3(CNCCO3)C2)n1.O=C(O)C(F)(F)F.O=C(O)C(F)(F)F` (stereo not given), the “Percent Effect” value was 1.133%.

Take `CC[C@@H]1N(Cc2ccncc2)CCC[C@]12CCC(=O)N2CCOC.O=C(O)C(F)(F)F.O=C(O)C(F)(F)F`: the “Percent Effect” value is listed as 102.9%.

As for `Cl.O=C(N[C@H]1CN[C@H]2CCCO[C@H]21)c1cscn1`, the “Percent Effect” value is 6.195%.

With `C[C@@H]1CN2C[C@H](O)CC2CN1Cc1ccncc1` (stereo not given in full), the “Percent Effect” value stood at 148.8%.

With `O=C(CSc1ccccn1)N1CCN(CCO)[C@@H]2CS(=O)(=O)C[C@@H]21`, the “Percent Effect” value was determined as -2.402%.

For the molecule `COCCN1CCN(c2ccc(C)nn2)Cc2cccnc21.O=C(O)C(F)(F)F`, the “Percent Effect” value is -12.27%.

With `CN1CCO[C@@H]2CN(S(=O)(=O)c3cccnc3)C[C@@H]2C1.O=C(O)C(F)(F)F.O=C(O)C(F)(F)F`, the “Percent Effect” value came out at 131.4%.

`Cc1cc(NC2CC3(CCN(Cc4csc(C)n4)C3)C2)ncn1` (stereo not given): the “Percent Effect” value was 114%.

For the molecule `Cc1nc(C2(NCc3cc(C#N)ccc3F)CCCCC2)no1`, the “Percent Effect” value is 11.5%.

As to `O=C(O)C(F)(F)F.O=C(O)C(F)(F)F.O=C1N(c2cncnc2)CCC12CCCN(Cc1ccccn1)C2` (stereo not given), the “Percent Effect” value was -2.82%.

With `Cc1cccc(CN2C[C@H](OCc3ccccn3)[C@H]3COC[C@H]32)n1.O=C(O)C(F)(F)F.O=C(O)C(F)(F)F`, the “Percent Effect” value is recorded as 114.7%.

Consider `CNC(=O)[C@H]1C[C@@H]2CN(C(=O)c3ccc(C)nc3)C[C@@H]2N1C`, for which the “Percent Effect” value is reported as -27.99%.

Regarding `CCOc1ncccc1C(=O)N1CCN(C)C2(CCN(C)CC2)C1`, the “Percent Effect” value was -9.489%.

With `Cc1ccc(CN2C[C@@H]3CN(c4ncccn4)C[C@@H]3C2)cc1.O=C(O)C(F)(F)F`, the “Percent Effect” value is recorded as 6.326%.

With `Cl.Cl.c1cnc(NCc2cncc3c2CCN(CC2CC2)C3)nc1`, the “Percent Effect” value is on record as 93.82%.

Consider `CN1CCN(S(C)(=O)=O)Cc2cccnc21`, for which the “Percent Effect” value came out at 126.5%.

For `CCS(=O)(=O)N1CCOC2(CCCN(Cc3ccccn3)C2)C1.O=C(O)C(F)(F)F` (stereo not given), the “Percent Effect” value was determined as 109.8%.

On to `CO[C@@H]1CCN(S(=O)(=O)N(C)C)[C@@H]2CN(Cc3cccnc3)C[C@@H]21.O=C(O)C(F)(F)F.O=C(O)C(F)(F)F`, for which the “Percent Effect” value is listed as -16.98%.

In the case of `COCc1cncc2c1CCN(Cc1cccnc1)C2`, the “Percent Effect” value was 101.9%.

Take `COc1ccccc1CC(=O)N(CCN1CCOCC1)Cc1ccco1`: the “Percent Effect” value is 0.5032%.

As for `O=C(Nc1cccnc1)[C@H]1CN(C2CCCC2)C[C@H]2OCC[C@@H]12.O=C(O)C(F)(F)F.O=C(O)C(F)(F)F`, the “Percent Effect” value was 2.861%.

On to `c1ccc2c(c1)CCC21CN(CCc2ccncc2)CCO1` (stereo not given), for which the “Percent Effect” value came out at -6.517%.

On to `Cc1ccc(CC(=O)N2CCN(CC(O)c3ccccc3)CC2)cn1` (stereo not given), for which the “Percent Effect” value is on record as -5.029%.

For the molecule `CN1CCC(N(C)c2ccccc2CNCc2ccco2)CC1`, the “Percent Effect” value is 13.84%.

Turning to `CC(Cc1c(F)cccc1F)NC(=O)Nc1cnn(CC(N)=O)c1` (stereo not given), the “Percent Effect” value was 0.8263%.

On to `Nc1ncccc1CN1C[C@H]2OC(=O)N(Cc3ccccn3)[C@H]2C1`, for which the “Percent Effect” value was 0.5145%.

As to `Cc1noc(C)c1CN1CC[C@@H]2O[C@H](COCC(C)C)CC[C@@H]21.O=C(O)C(F)(F)F`, the “Percent Effect” value is on record as 9.009%.

As to `Cc1cccc(CN2CC[C@H]3[C@H]2CCN3C(=O)c2cnn(C)c2)n1.O=C(O)C(F)(F)F.O=C(O)C(F)(F)F`, the “Percent Effect” value is recorded as -8.772%.

`Cn1ncc2c(N3CCCN4CCC[C@H]4C3)nc(C(C)(C)C)nc21`: the “Percent Effect” value is recorded as 135.6%.

For `N#Cc1cccc(CN2C[C@@H]3CN(c4ncccn4)C[C@@H]3C2)c1.O=C(O)C(F)(F)F`, the “Percent Effect” value was 114.7%.

On to `COCCN1CCC2(CCCN(c3ncc(F)cn3)C2)C1` (stereo not given), for which the “Percent Effect” value is on record as 7.957%.

With `CCC(O)CN1CCN(C(=O)Cc2c(C)nc(C)[nH]c2=O)CC1` (stereo not given), the “Percent Effect” value was -7.478%.

On to `CN1CCCC(c2n[nH]c3ncccc23)C1` (stereo not given), for which the “Percent Effect” value is given as -5.321%.

Regarding `Cc1cccc(CN2CCC3(CCCN(CC(=O)N(C)C)C3)C2)n1.O=C(O)C(F)(F)F` (stereo not given), the “Percent Effect” value was 2.241%.

As to `CNc1ncccc1C(=O)N1CCN(C)C2(CCN(C)CC2)C1`, the “Percent Effect” value is on record as -3.315%.

Consider `Cc1c(CC(=O)N2CCN(CC(F)(F)F)CC2)nnn1-c1ccccc1`, for which the “Percent Effect” value stood at -7.021%.

Regarding `COCCO[C@@H]1C[C@H]2CN(C(=O)c3cccnc3)CCN2C1`, the “Percent Effect” value is -1.303%.

With `CC(C)N1CCC2(CC1)C(=O)N(c1cccnc1)c1ccc(F)cc12.Cl`, the “Percent Effect” value is on record as -1.595%.

`CCN1CCCC12CCN(Cc1cccnc1OC)CC2.O=C(O)C(F)(F)F.O=C(O)C(F)(F)F`: the “Percent Effect” value is 9.255%.

With `N#Cc1cccc(N2CCOC3(CNCCOC3)C2)n1` (stereo not given), the “Percent Effect” value turned out to be -42.42%.

Take `Cc1cnc(N2CCCC3(CCCN(C)C3)C2)nc1` (stereo not given): the “Percent Effect” value is -6.547%.

As for `CC(Cn1cccn1)NCc1nc(-c2cccs2)no1` (stereo not given), the “Percent Effect” value turned out to be -0.9937%.

With `Cc1cccc(CN2C(=O)CCC23CCNCC3)n1.O=C(O)C(F)(F)F.O=C(O)C(F)(F)F`, the “Percent Effect” value stood at 115.6%.

In the case of `CCCc1nc(N2CCCN3CCC[C@H]3C2)c2cnn(C)c2n1`, the “Percent Effect” value is 64.99%.

For the molecule `Cc1nc(CN2CCOC3(CCCC3)C2)no1`, the “Percent Effect” value stood at 71.5%.

For `Cc1cc(CC(=O)N2CCN(CC3CC3)[C@@H]3CS(=O)(=O)C[C@@H]32)ccc1F`, the “Percent Effect” value was 7.302%.

Consider `O=S1(=O)CCC(n2cc(C3=CCN(CCc4ccccc4)CC3)cn2)C1` (stereo not given), for which the “Percent Effect” value is listed as -5.355%.

In the case of `O=C(O)C(F)(F)F.O=C(O)C(F)(F)F.O=C1[C@H]2CN(Cc3ccoc3)C[C@H]2CN1Cc1ccncc1`, the “Percent Effect” value is reported as 1.4%.

As to `COc1cc(OC)cc(C2SCC(=O)Nc3ccsc32)c1` (stereo not given), the “Percent Effect” value is reported as -4.704%.

`Cc1csc([C@H]2C[C@@H]3CCN(Cc4cc(C)on4)C[C@H]3O2)n1`: the “Percent Effect” value is 115.5%.

As to `COc1cc(C2(C(=O)NCCn3ccnc3)CCCC2)ccc1C`, the “Percent Effect” value amounted to 17.74%.

For the molecule `O=C(c1ccc(-n2ccnc2)nc1)N1CCN2CCCCC2C1` (stereo not given), the “Percent Effect” value is on record as -5.274%.

As for `Cc1n[nH]c2c1C(c1cnn(C)c1)SCC(=O)N2` (stereo not given), the “Percent Effect” value was determined as 12.5%.

As to `CC(Cn1cncn1)NCc1n[nH]c2c1CCCCC2` (stereo not given), the “Percent Effect” value is -17.11%.

Turning to `Cc1oc(-c2ccco2)nc1CC(=O)N1CCN(CC(C)O)CC1` (stereo not given), the “Percent Effect” value stood at 16.55%.

Consider `Cn1cc(CN2CCC[C@]3(C[C@@H](Oc4ccccn4)CO3)C2)cn1.O=C(O)C(F)(F)F.O=C(O)C(F)(F)F`, for which the “Percent Effect” value is 98.39%.

Regarding `Cc1cnc(N2C[C@H]3CCN(CC4CC4)C[C@H]3C2)nc1.O=C(O)C(F)(F)F`, the “Percent Effect” value is listed as 15.24%.

As for `CNC(=O)c1ccc2c(c1)C1(CCN(CCOC)CC1)C(=O)N2.O=C(O)C(F)(F)F`, the “Percent Effect” value is 94.3%.

As to `N#CC1(c2ccccc2)CCN(C(=O)C2CCCN(CC(N)=O)C2)CC1` (stereo not given), the “Percent Effect” value is recorded as -8.527%.

As to `O=C(O)C(F)(F)F.O=C(O)C(F)(F)F.O=C(O)C(F)(F)F.O=C1N(c2cccnc2)CCC12CCCN(Cc1cccnc1)C2` (stereo not given), the “Percent Effect” value was -3.646%.

On to `Cc1nc(CN2CC[C@H]3C[C@H](c4ccncn4)O[C@@H]3C2)cs1`, for which the “Percent Effect” value is listed as 0.4652%.

As to `CCS(=O)(=O)N1CCN(CC2CC2)c2ncccc2C1`, the “Percent Effect” value is reported as 115%.

With `CC(Cc1c(F)cccc1F)NC(=O)CN(CC(N)=O)C(C)C` (stereo not given), the “Percent Effect” value was 2.304%.

With `Cc1noc(C)c1CN1C[C@@H]2CCCO[C@@H]2[C@H](NS(C)(=O)=O)C1.O=C(O)C(F)(F)F`, the “Percent Effect” value is listed as -5.766%.

With `CCCSCC(=O)N1C[C@H]2CC[C@@H]1CN(Cc1cccnc1)C2`, the “Percent Effect” value is on record as -15.35%.

With `OCCN1CCC(F)(F)C2(CCN(c3cccnc3)C2)C1` (stereo not given), the “Percent Effect” value is recorded as 103.9%.

For the molecule `CC(=O)C1(c2ccccc2)CCN(C(=O)CC2CNCCO2)CC1` (stereo not given), the “Percent Effect” value came out at 5.115%.

Turning to `Cc1cc(CN2C[C@H]3CCC[C@@]3(COCc3csc(C)n3)C2)no1.O=C(O)C(F)(F)F`, the “Percent Effect” value is reported as 6.371%.

On to `Cc1ccc(C(=O)N2C[C@@H]3CCCO[C@@H]3[C@H](N3CCCC3)C2)cn1.O=C(O)C(F)(F)F.O=C(O)C(F)(F)F`, for which the “Percent Effect” value was determined as -21.68%.

As to `COc1ncccc1CN1CC[C@H]2O[C@H](c3nnc(C)o3)CC[C@H]21`, the “Percent Effect” value is -0.9405%.

In the case of `CCN1CCC2(CCC1=O)CN(c1ccnc(SC)n1)CCN2C` (stereo not given), the “Percent Effect” value amounted to -2.766%.

For the molecule `COC(=O)CNC(=O)c1cn(Cc2ccccc2F)nn1`, the “Percent Effect” value is on record as 4.551%.

For `CC(C)NC(=O)[C@H]1C[C@H]2NCCO[C@@H]2C1`, the “Percent Effect” value was 34.99%.

Take `O=C(Cn1ccc2c(Cl)cccc21)N1CCC2(CC1)OCCO2`: the “Percent Effect” value turned out to be 11.16%.

Consider `CC(C)(C)c1cn(C[C@H]2CC3CCN2C[C@@H]3C(=O)NC2CC2)nn1` (stereo not given in full), for which the “Percent Effect” value is given as 12.02%.

`COc1ncccc1CN1C[C@@H]2CN(c3ncccn3)C[C@@H]2C1`: the “Percent Effect” value stood at 110.4%.

Turning to `CCOCCC(=O)N1C[C@H]2CC[C@@H]1CN(Cc1ccncc1)C2`, the “Percent Effect” value was 3.16%.

`Cc1noc([C@]23COC[C@H]2CN(Cc2cc(C)on2)C3)n1.O=C(O)C(F)(F)F`: the “Percent Effect” value turned out to be 2.509%.

On to `Cc1csc(CN2CCC[C@]3(C[C@@H](Oc4ccccn4)CO3)C2)n1.O=C(O)C(F)(F)F.O=C(O)C(F)(F)F`, for which the “Percent Effect” value was 133.6%.

`Cc1noc(C)c1CN1C[C@@H]2CC(F)(F)C[C@@H]2C1.O=C(O)C(F)(F)F`: the “Percent Effect” value was 103.5%.

Consider `O=C(C1CCCC1)N1CCC2(CC1)OCCO2`, for which the “Percent Effect” value is -31.13%.

For `Cn1ccnc1CN1C[C@@H]2OCCN(c3ncccn3)[C@@H]2C1`, the “Percent Effect” value was 7.273%.
